Assay results as given in PubChem BioAssay (NCATS).
Inconclusive results are not listed. A call without a number means that no potency is given here. Calls of active or inactive are those of the source. Unless noted, calls come from the whole dose curve; as a rule, active = well fitted curve in the direction sought with a large enough effect; inconclusive = small, poorly fitted or top-dose-only effect, or another doubt; inactive = no such curve, though single readings can be large; an effect the other way counts as inactive or inconclusive.

Tests used:
[1] = qHTS for Inhibitors of the Functional Ribonucleoprotein Complex (vRNP) of Lassa (LASV) Arenavirus: LASV Primary Screen - GLuc reporter signal (AID 1347082; calls by dose curve; tested in HEK293 reporter line; note: series mostly up to about 57 µM; nearly all actives have a fitted effect of over 60% in size)
[2] = qHTS for Inhibitors of the Functional Ribonucleoprotein Complex (vRNP) of Lassa (LASV) Arenavirus: Viability assay - alamar blue signal for LASV Primary Screen (AID 1347083; calls by dose curve; tested in HEK293 reporter line; note: series mostly up to about 57 µM; nearly all actives have a fitted effect of over 80% in size)
[3] = qHTS for Inhibitors of the Functional Ribonucleoprotein Complex (vRNP) of Lymphocytic Choriomeningitis Arenaviruses (LCMV): Viability assay - alamar blue signal for LCMV Primary Screen (AID 1347085; calls by dose curve; tested in HEK293 reporter line; note: series mostly up to about 57 µM; nearly all actives have a fitted effect of over 80% in size)
[4] = molecular target: Nucleoprotein (Lymphocytic choriomeningitis virus (strain Armstrong)) (UniProt P09992); test: qHTS for Inhibitors of the Functional Ribonucleoprotein Complex (vRNP) of Lymphocytic Choriomeningitis Arenaviruses (LCMV): LCMV Primary Screen - GLuc reporter signal (AID 1347086; calls by dose curve; note: series mostly up to about 57 µM; nearly all actives have a fitted effect of over 70% in size)
Chain of Nucleoprotein (Lymphocytic choriomeningitis virus (strain Armstrong)) (P09992 whole entry, looked up): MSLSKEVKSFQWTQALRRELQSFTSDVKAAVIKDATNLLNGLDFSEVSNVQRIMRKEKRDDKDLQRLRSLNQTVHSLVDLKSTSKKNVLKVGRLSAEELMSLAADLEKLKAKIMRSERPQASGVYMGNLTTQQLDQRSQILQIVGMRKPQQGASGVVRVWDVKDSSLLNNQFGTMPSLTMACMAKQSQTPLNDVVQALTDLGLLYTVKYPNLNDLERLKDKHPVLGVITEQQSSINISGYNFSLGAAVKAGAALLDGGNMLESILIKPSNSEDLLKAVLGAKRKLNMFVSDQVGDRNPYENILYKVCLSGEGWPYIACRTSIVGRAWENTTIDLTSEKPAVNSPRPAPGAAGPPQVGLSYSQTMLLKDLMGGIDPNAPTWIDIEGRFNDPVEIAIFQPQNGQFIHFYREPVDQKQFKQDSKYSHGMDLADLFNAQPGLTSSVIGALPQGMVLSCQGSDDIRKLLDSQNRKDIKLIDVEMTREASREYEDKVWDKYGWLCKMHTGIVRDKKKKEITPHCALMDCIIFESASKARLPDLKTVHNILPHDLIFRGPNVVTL

[5] = qHTS of pediatric cancer cell lines to identify multiple opportunities for drug repurposing: Primary screen for TC32 cells (AID 1347089); note: nearly all actives have a fitted effect of over 60% in size
Outline: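 A viability screen of TC32 cells was run over 48 h, with primary MIPE doses spanning 0.78 nM–46 µM and NPC doses 0.59 nM–46 µM. ATP luminescence (CellTiter-Glo) served as the read-out.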

[6] = qHTS of pediatric cancer cell lines to identify multiple opportunities for drug repurposing: Primary screen for DAOY cells (AID 1347090); note: nearly all actives have a fitted effect of over 55% in size; note: potency is the fitted concentration of half-maximal effect
Outline: (§1)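 Viability measured as metabolically active cells via CellTiter-Glo luminescence following 48 hours of compound exposure, 11-point dilutions in confirmatory testing. 500-1,000 cells/well plated 5 hours before dosing; controls were DMSO and 2.3 µM bortezomib.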

[7] = qHTS of pediatric cancer cell lines to identify multiple opportunities for drug repurposing: Primary screen for A673 cells (AID 1347092); note: nearly all actives have a fitted effect of over 45% in size
Outline: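 Titration-based qHTS on A673 cells: MIPE compounds spanned 11 points (0.78 nM to 46 µM final), NPC compounds 8 points (0.59 nM to 46 µM final). Viability after 48 h was measured by ATP luminescence.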

[8] = qHTS of pediatric cancer cell lines to identify multiple opportunities for drug repurposing: Primary screen for SK-N-MC cells (AID 1347093); note: potency is the fitted concentration of half-maximal effect
Outline: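 Metabolically active cells were quantified by ATP-dependent luminescence (CellTiter-Glo, 15 min at room temperature) following 48 h treatment. Cells had been plated at 500-1,000 per well and settled for 5 h beforehand.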

[9] = qHTS of pediatric cancer cell lines to identify multiple opportunities for drug repurposing: Primary screen for BT-37 cells (AID 1347094); note: series mostly up to about 57 µM
Outline: (§2)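 Cells seeded at 500-1,000 cells/well in growth media, rested 5 hours at 37 degrees C, 5% CO2, then dosed; MIPE compounds at 11-point (from 0.78 nM) and NPC at 8-point (from 0.59 nM) final concentrations. Viability by CellTiter-Glo luminescence after 48 hours.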

[10] = qHTS of pediatric cancer cell lines to identify multiple opportunities for drug repurposing: Primary screen for NB-EBc1 cells (AID 1347095); note: potency is the fitted concentration of half-maximal effect
Outline: as §2

[11] = qHTS of pediatric cancer cell lines to identify multiple opportunities for drug repurposing: Primary screen for U-2 OS cells (AID 1347096); note: nearly all actives have a fitted effect of over 50% in size
Outline: (§3)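 Viability after 48 h compound treatment at 37C, 500-1,000 cells/well, read as ATP luminescence with CellTiter-Glo. Primary screens used 11-point (MIPE, 0.78 nM-46 µM) or 8-point (NPC, 0.59 nM-46 µM) final concentrations; follow-up screens used 11-point dilutions.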

[12] = qHTS of pediatric cancer cell lines to identify multiple opportunities for drug repurposing: Primary screen for Saos-2 cells (AID 1347097); note: nearly all actives have a fitted effect of over 40% in size
Outline: as §2

[13] = qHTS of pediatric cancer cell lines to identify multiple opportunities for drug repurposing: Primary screen for SK-N-SH cells (AID 1347098); note: nearly all actives have a fitted effect of over 65% in size; note: potency is the fitted concentration of half-maximal effect
Outline: (§4)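 Cells (500-1,000/well) rested 5 h, then received compounds for 48 h; metabolically active cells were measured by CellTiter-Glo luminescence. Final concentrations spanned up to 46 µM (MIPE, 11-point) or 0.59 nM-46 µM (NPC, 8-point) in primary screens, 11-point in follow-ups.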

[14] = qHTS of pediatric cancer cell lines to identify multiple opportunities for drug repurposing: Primary screen for NB1643 cells (AID 1347099); note: nearly all actives have a fitted effect of over 50% in size; note: potency is the fitted concentration of half-maximal effect
Outline: as §2

[15] = qHTS of pediatric cancer cell lines to identify multiple opportunities for drug repurposing: Primary screen for LAN-5 cells (AID 1347100)
Outline: as §3

[16] = qHTS of pediatric cancer cell lines to identify multiple opportunities for drug repurposing: Primary screen for BT-12 cells (AID 1347101); note: nearly all actives have a fitted effect of over 25% in size; note: potency is the fitted concentration of half-maximal effect
Outline: as §4

[17] = qHTS of pediatric cancer cell lines to identify multiple opportunities for drug repurposing: Primary screen for Rh18 cells (AID 1347102); note: nearly all actives have a fitted effect of over 65% in size
Outline: as §3

[18] = qHTS of pediatric cancer cell lines to identify multiple opportunities for drug repurposing: Primary screen for SJ-GBM2 cells (AID 1347091)
Outline: as §1

| Compound | Potency [1] | Potency [2] | Potency [3] | Potency [4] | Potency [5] | Potency [6] | Potency [7] | Potency [8] | Potency [9] | Potency [10] | Potency [11] | Potency [12] | Potency [13] | Potency [14] | Potency [15] | Potency [16] | Potency [17] | Potency [18] |
| --- | --- | --- | --- | --- | --- | --- | --- | --- | --- | --- | --- | --- | --- | --- | --- | --- | --- | --- |
| CCC(CC)(CNC(=O)CCCO)c1cccc(OC)c1 | inactive | inactive | inactive | inactive | inactive | inactive | inactive | inactive | inactive | inactive | inactive | inactive | inactive | inactive | inactive | inactive | inactive | – |
| COP(=S)(OC)Oc1cc(Cl)c(Cl)cc1Cl | inactive | inactive | inactive | inactive | inactive | inactive | inactive | inactive | inactive | inactive | inactive | inactive | inactive | inactive | inactive | inactive | inactive | – |
| O=C1OC(c2ccc(O)c(S(=O)(=O)O)c2)(c2ccc(O)c(S(=O)(=O)O)c2)c2c(Br)c(Br)c(Br)c(Br)c21 | inactive | inactive | inactive | inactive | inactive | inactive | inactive | inactive | inactive | inactive | inactive | inactive | inactive | inactive | inactive | inactive | inactive | – |
| C[C@]12CCC(=O)C=C1CC[C@@H]1[C@@H]2CC[C@@]2(C)[C@H]1CC[C@]2(C)O | inactive | inactive | inactive | inactive | inactive | inactive | inactive | – | inactive | – | inactive | – | inactive | inactive | inactive | – | inactive | – |
| N#C[C@H]1C[C@H]2C[C@@H]2N1C(=O)[C@@H](N)C12CC3CC(CC(O)(C3)C1)C2 | inactive | inactive | – | inactive | – | – | – | – | – | – | – | – | – | – | – | – | – | – |
| C[C@]12CC[C@@H]3c4ccc(OC(=O)N(CCCl)CCCl)cc4CC[C@H]3[C@@H]1CC[C@@H]2O | inactive | inactive | inactive | inactive | inactive | inactive | inactive | inactive | inactive | – | inactive | – | inactive | inactive | inactive | inactive | inactive | – |
| O=C(O)Cc1ccc(-c2ccccc2)cc1 | inactive | inactive | – | inactive | – | – | – | – | – | – | – | – | – | – | – | – | – | – |
| O=C1c2ccccc2C(=O)C1C(=O)C(c1ccccc1)c1ccccc1 | inactive | inactive | inactive | inactive | – | 26.6 µM (active) | – | – | inactive | – | inactive | – | inactive | inactive | – | inactive | inactive | – |
| CCN[C@@H](C)Cc1ccccc1 | inactive | inactive | inactive | inactive | inactive | inactive | inactive | inactive | inactive | inactive | inactive | inactive | inactive | inactive | inactive | inactive | inactive | – |
| COc1c2c(cc3c1OCO3)CCN(C)C2 | inactive | inactive | inactive | inactive | inactive | inactive | inactive | inactive | inactive | inactive | inactive | – | inactive | inactive | inactive | inactive | inactive | – |
| [N-]=[N+]=CC(=O)OC[C@H](N)C(=O)O | inactive | inactive | inactive | inactive | inactive | inactive | inactive | inactive | inactive | inactive | inactive | inactive | inactive | inactive | inactive | inactive | inactive | – |
| CCCN(CCC)C(=O)Cc1c(-c2ccc(Cl)cc2)nc2ccc(Cl)cn12 | inactive | inactive | inactive | inactive | inactive | inactive | – | 16.8 µM (active) | inactive | inactive | inactive | inactive | inactive | – | inactive | – | inactive | – |
| C[C@]12CC[C@H]3[C@@H](CCC4=CC(=O)CC[C@@H]43)[C@@H]1CC[C@@H]2OC(=O)CCC1CCCCC1 | inactive | inactive | inactive | inactive | inactive | inactive | inactive | – | – | – | inactive | – | inactive | inactive | – | inactive | inactive | – |
| O=C(Nc1ccc(Br)cc1)c1cc(Br)cc(Br)c1O | inactive | inactive | inactive | inactive | inactive | 21.1 µM (active) | – | – | – | – | – | – | 34.4 µM (active) | 9.44 µM (active) | – | 27.6 µM (active) | inactive | – |
| O=c1oc2ccccc2c(O)c1Cc1c(O)c2ccccc2oc1=O | inactive | inactive | inactive | inactive | inactive | inactive | inactive | 15 µM (active) | inactive | 15 µM (active) | inactive | inactive | inactive | inactive | inactive | inactive | inactive | – |
| Clc1ccc(C(c2ccc(Cl)cc2)C(Cl)(Cl)Cl)cc1 | inactive | inactive | inactive | inactive | inactive | – | – | 5.31 µM (active) | – | – | inactive | – | – | – | inactive | inactive | inactive | inactive |
| C[C@]12CC[C@H]3[C@@H](CCC4=CC(=O)CC[C@@H]43)[C@@H]1CC[C@@H]2OC(=O)CCc1ccco1 | inactive | inactive | inactive | inactive | inactive | inactive | inactive | inactive | inactive | inactive | inactive | – | inactive | inactive | inactive | inactive | inactive | – |
| CCN[C@H](C)Cc1cccc(C(F)(F)F)c1 | inactive | inactive | inactive | inactive | inactive | inactive | inactive | inactive | inactive | inactive | inactive | inactive | – | inactive | inactive | inactive | inactive | – |
| CC(C)c1c(CN(C)C(C)Cc2ccccc2)n(C)n(-c2ccccc2)c1=O (centres undefined) | inactive | inactive | inactive | inactive | inactive | inactive | inactive | inactive | inactive | inactive | inactive | inactive | inactive | inactive | inactive | – | inactive | – |
| C[C@H]1[C@@H]2Cc3ccc(O)cc3[C@@]1(C)CCN2C | inactive | inactive | inactive | inactive | inactive | inactive | inactive | – | inactive | inactive | inactive | inactive | inactive | inactive | inactive | inactive | inactive | – |
